# Several values for one entry are separate records, joined by “and”; a condition that tells them apart may be missing. Identical values can stand only once. Out of some 16,000 compounds screened, about 5,800 (36%) were called active. Not shown: some 23% with an inconclusive outcome. Calls come from the whole dose curve; as a rule, active = well fitted curve in the direction sought with a large enough effect; inconclusive = small, poorly fitted or top-dose-only effect, or effect the other way; inactive = no such curve, though single readings can be large or run the other way. The list shows a part of the results. The source holds several records for some structures; these can differ, active in one and inactive in another.
# Biological target: Cytochrome P450 2C19 (Homo sapiens) (UniProt P33261)
# Experiment: Cytochrome panel assay with activity outcomes
# Details: recombinant CYP, pro-luciferin dealkylation, luminescence, p450-cyp2c19; series mostly up to 57.1 µM; activity, negative = inhibition: at the top concentration
# % is set by controls: 0 for no effect and ±100 for the full control effect.
# Cytochrome P450 2C19 (Homo sapiens), sequence (P33261 whole entry, looked up): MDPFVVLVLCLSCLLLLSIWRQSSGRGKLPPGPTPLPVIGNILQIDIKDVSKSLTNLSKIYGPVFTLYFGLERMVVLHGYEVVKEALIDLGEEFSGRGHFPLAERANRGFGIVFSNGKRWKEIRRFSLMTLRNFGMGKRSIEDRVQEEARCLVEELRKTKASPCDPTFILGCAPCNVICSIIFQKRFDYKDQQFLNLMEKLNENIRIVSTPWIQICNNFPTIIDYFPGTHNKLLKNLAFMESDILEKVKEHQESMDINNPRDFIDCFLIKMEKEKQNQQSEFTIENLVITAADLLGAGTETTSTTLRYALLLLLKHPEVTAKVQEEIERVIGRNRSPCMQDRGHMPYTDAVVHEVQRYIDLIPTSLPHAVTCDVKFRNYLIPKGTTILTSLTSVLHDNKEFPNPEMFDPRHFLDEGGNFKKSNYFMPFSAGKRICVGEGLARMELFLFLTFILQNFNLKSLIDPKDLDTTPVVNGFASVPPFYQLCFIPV
SMILES,"activity, negative = inhibition",AC50
CCCCN(C)CCCNC(=O)CCn1nc(-c2ccccc2)ccc1=O,,inactive
COc1ccc(-c2nc3cnc(OC)nc3n(CCc3ccccc3)c2=O)cc1,-22.4% (inactive),
NC(N)=NC(N)=Nc1ccc(S(=O)(=O)O)cc1,10.1% [at 11.4 µM] (inactive),
C(=N\Nc1nc(Nc2ccccc2)nc(N2CCOCC2)n1)/c1c[nH]c2ccccc12,,8.91 µM (active)
CC(NC(=O)CCSc1nc(-c2ccco2)cc(C(F)(F)F)n1)c1ccccc1 (stereo not given),,1.41 µM (active)
Cc1ccc(C(=O)N/N=C\c2ccc[nH]2)cc1[N+](=O)[O-],1.23% (inactive),
COC(=O)[C@@]1(Cc2ccc(F)cc2)[C@H]2c3cc(C(=O)N(C)C)n(Cc4ccc(C)c(F)c4F)c3C[C@H]2CN1C(=O)c1ccccc1,,15.8 µM (active)
CN(C)C(=O)c1ccc(-c2nc(NCc3cccnc3)c3ccccc3n2)cc1,-11.9% (inactive),
COc1ccc(-n2ccnc2SCC(=O)Nc2ccccc2)cc1,,4.47 µM (active)
COc1cc2cc3c4cc(OC)c(OC)cc4cc[n+]3c(C)c2cc1OC,44.3% [at 25.6 µM] (inactive),
COc1ccccc1N/C(=N/S(=O)(=O)c1ccc(C)cc1)c1ccc(Cl)cc1,,4.47 µM (active)
Nc1nc(Cl)cc(N2CCC(c3cc(-c4ccc(Cl)cc4Cl)n[nH]3)CC2)n1,,3.98 µM (active)
COC(=O)c1nc(NC(=O)c2ccccc2)n[nH]1,-17.1% (inactive),
CSC1=N/C(=C\c2ccc(C)cc2)C(=O)S1,,7.94 µM (active)
CCOC(=O)c1ccc(N/C(=N\S(=O)(=O)c2ccccc2C)c2ccccc2)cc1,,7.94 µM (active)
COc1ccc(-c2cc(C(=O)Nc3nc4c(C)cccc4s3)c3ccccc3n2)cc1OC,,2.51 µM (active)
Cc1c(Cl)c([N+](=O)[O-])nn1Cc1ccc(C(=O)N/N=C\c2cccc(Br)c2)o1,,1.12 µM (active)
C[C@@H]1O[C@@H](n2cc(F)c(=O)[nH]c2=O)[C@H](O)[C@@H]1O,-13.4% (inactive),
Cc1ccc(S(=O)(=O)CCc2nnc(NC(=O)COc3cccc(C)c3)s2)cc1,5.12% (inactive),
CO[C@@H]1COC(=O)CC=C[C@@H](C)[C@@H]2C=C[C@H](O)[C@@H](COC(=O)C/C=C\[C@H]1C)O2,-32.3% [at 11.4 µM] (inactive),
CS(=O)(=O)N(CC(=O)Nc1c(F)cccc1F)c1ccc(C23CC4CC(CC(C4)C2)C3)cc1,,11.2 µM (active)
CCNc1ncc2nc(-c3cccs3)c(=O)n(CCC#N)c2n1,-20.2% (inactive),
O=C(O)/C(=C\c1ccc(O)cc1)c1cccc2ccccc12,-11.8% [at 11.4 µM] (inactive),

SMILES,"activity, negative = inhibition",AC50
Clc1ccc2c(c1)C(N1CCNCC1)=Nc1ccccc1O2,-17.2% [at 25.6 µM] (inactive),
CCCNC(=O)CC(NS(=O)(=O)c1ccc(Cl)cc1)c1ccco1 (stereo not given),,1 µM (active)
CCOC(=O)N1CCN(C(=O)c2cnc3n(c2=O)CCS3)CC1,-14.5% (inactive),
CC(=O)N1CCC2(CC1)CN(c1ccccn1)C2,9.66% (inactive),
CC(C)Cc1nc(N2CCN(C(=O)c3ccccc3)CC2)c(C#N)c2c1CCC2,,2.51 µM (active)
[O-][N+]1(CC[N+]2([O-])CCCCC2)CCCCC1,25.1% [at 11.4 µM] (inactive),
N#CCCn1c(=O)c(-c2ccc(F)cc2)nc2cnc(N3CCOCC3)nc21,-26% (inactive),
Cn1cc([N+](=O)[O-])c(C(=O)Nc2cc(Oc3cccnc3)cc([N+](=O)[O-])c2)n1,,7.94 µM (active)
Cc1cccc(C)c1NC(=O)C[N+](C)(C)C,,inactive and 15.8 µM (active)
O=C(NC1CCCC1)C(c1ccc(F)cc1)N(Cc1ccc(F)cc1)C(=O)c1ccn[nH]1 (stereo not given),,5.01 µM (active)
Cc1cc(NC(=O)CN2C(=O)NC(C)(c3ccc(OC(F)F)cc3)C2=O)no1 (stereo not given),-9.86% (inactive),
c1ccc(Nc2ncnc3ccc(-c4ccoc4)cc23)cc1,,2 µM (active)
COC(=O)CCCC(=O)O,37.5% [at 11.4 µM] (inactive),
C[C@@H]1NC(=O)C/C=C\[C@@H](C)[C@@H]2C=C[C@H](O)[C@@H](COC(=O)[C@H](C)NC(=O)C/C=C\[C@@H](C)[C@@H]3C=C[C@H](O)[C@@H](COC1=O)O3)O2,-11.5% [at 11.4 µM] (inactive),
CCOc1ccc(N2C(=O)/C(=C/c3cc(OC)c(OC)c(OC)c3)N(CC(=O)OC)C2=S)cc1,,3.55 µM (active)
CCC/C=C(\CCC)C(NS(=O)(=O)c1cccc2cccnc12)c1ccc(C(=O)OC)cc1 (stereo not given),,3.16 µM (active)
COc1ccc(-n2c(=O)c(-c3ccccc3)nc3cnc(N4CCOCC4)nc32)cc1,-53.2% (inactive),
CCOC(=O)c1cnn(CCOC(=O)C(C)(C)C)c1NC(=O)C(C)(C)C,,14.1 µM (active)
COc1ccc(/C=N/NC(=O)c2ccn[nH]2)cc1COc1ccc(Cl)cc1,,2 µM (active)
O=C(NCc1cn(-c2ccccc2)nc1-c1ccccc1)c1cc([N+](=O)[O-])cc([N+](=O)[O-])c1,,1.78 µM (active)
O=C(NC12CC3CC(CC(C3)C1)C2)c1ccc(COc2ccc(Cl)cc2[N+](=O)[O-])o1,,3.55 µM (active)
O=C(NCCC1=CCCCC1)C1CCCN(c2nc3ccccc3o2)C1 (stereo not given),,2.82 µM (active)
Cc1ccc(S(N)(=O)=O)cc1NC(=O)/C=C/c1cccs1,-24.6% (inactive),

SMILES,"activity, negative = inhibition",AC50
CC(=O)NCCNc1ccnc(-c2ccccc2C(F)(F)F)n1,-32.5% (inactive),
COC(=O)C/C=C\[C@@H](C)[C@@H](/C=N\O[C@@H](C)CN1CCCCc2nc(C)c(C)cc21)NS(=O)(=O)c1ccc(C)cc1,-9.76% [at 11.4 µM] (inactive),
CSc1nsc(SC)c1C(=O)Nc1ccc(C)cc1,,8.91 µM (active)
CN(C)Cc1ccccc1-c1nccc(NCc2cccs2)n1,-9.43% (inactive),
CCn1cc(C(=O)O)c(=O)c2cc3c(cc21)OCO3,26.5% (inactive),
O=C1CCc2cc(OCCCCc3nnnn3C3CCCCC3)ccc2N1,28.7% (inactive),
Br/C(=N\Nc1nn[nH]n1)c1ccncc1,22.2% [at 11.4 µM] (inactive),
COC(=O)[C@@H]1C[C@H]1[C@@H](NC(=O)c1cccnc1)c1ccccc1,-22.1% (inactive),
COCCNc1nc(-c2c(C)noc2C)nc2ccccc12,-17.6% (inactive),
O=C(OC(C(=O)O)C(OC(=O)c1ccccc1)C(=O)NCc1ccccc1)c1ccccc1 (stereo not given),1.03% (inactive),
C=CCSc1nc(NC)c2sccc2n1,,14.1 µM (active)
Cc1nc2ncnn2c(C)c1CCC(=O)NCc1ccccc1,-23.7% (inactive),
O=C(O)CCNc1ccccc1C(=O)O,16.3% [at 11.4 µM] (inactive),
N=c1nc(N)nc(N)n1-c1ccc(S(N)(=O)=O)cc1,36.5% [at 11.4 µM] (inactive),
C[C@@H](C(=O)NCCc1c[nH]c2ccccc12)[C@@H]1C[C@@]1(C)[C@@H](NC(=O)OCc1ccccc1)c1ccccc1,,0.794 µM (active)
COc1ccc(-n2ccnc2SCC(=O)Nc2ccc(OC)cc2OC)cc1,,1.41 µM (active)
NC(=O)C[C@H](NC(=O)Cc1ccc(O)cc1O)C(=O)O,31.1% (inactive),
CNc1oc(-c2ccc(Cl)cc2)nc1C#N,,11.2 µM (active)
Cc1ccc(S(=O)(=O)N[C@H]2COC(=O)[C@@H](C)COC(=O)[C@H](C)NC(=O)C/C=C\[C@H]2C)cc1,9.82% [at 11.4 µM] (inactive),
O=c1cc(CO)oc(CN2CCCC2)c1O,-9.57% (inactive),
CCC1C(=O)OCC1Cc1cncn1C (stereo not given),,7.94 µM (active)
O=C(O)c1cccc2cccc(-c3cccc4cccc(C(=O)O)c34)c12,-9.27% [at 11.4 µM] (inactive),
CC(C)C(=O)N[C@@H]1CCCN1C(=O)/C=C\c1ccccc1,-31.2% [at 11.4 µM] (inactive),

SMILES,"activity, negative = inhibition",AC50
O=S(=O)(Cc1cc(Oc2ccccc2)nc(-c2ccccc2)n1)c1ccccc1,,1.26 µM (active)
COc1ccc(C2=NOC(C(=O)N3CCCc4ccccc43)C2)cc1 (stereo not given),,15.8 µM (active)
COc1ccc(COC(=O)N/N=C2/C[C@@H](O)[C@@H](O)[C@@H]3[C@H]4C(=O)N(c5ccc(F)cc5F)C(=O)[C@@H]4CC[C@H]23)cc1,31.9% [at 11.4 µM] (inactive),
O=C(O)COc1c(Cl)cc(Cl)c2cccnc12,26% [at 11.4 µM] (inactive),
COc1ccc(/C=N/n2c(-c3cccs3)n[nH]c2=S)cc1,,17.8 µM (active)
Cc1cccc(Oc2ncnc3onc(C)c23)c1C,,5.01 µM (active)
COc1ccc(C(=O)[C@H](Br)[C@H](Br)C(=O)O)cc1,-1.07% [at 11.4 µM] (inactive),
CCOc1cccc2cc(C(N)=O)c(=NCc3ccccc3)oc12,,10 µM (active)
CCCC[P+](CCCC)(CCCC)Cc1ccc(NC(=O)[C@@H](Cc2ccc3ccccc3c2)NC(=NC2CCCCC2)NC2CCCCC2)cc1,1.34% (inactive),
N#C[C@H]1CN[C@H](N)N[C@@H]1N,14.3% [at 11.4 µM] (inactive),
O=C(CN1CCN(CC(=O)Nc2ccccc2Cl)CC1)Nc1ccc2c(c1)OCCO2,,0.891 µM (active)
Cc1cccc(OCCSCc2nc3ccccc3[nH]2)c1,,2.24 µM (active)
COC(=O)C1=C(C)N=C2SC(C)C(=O)N2C1/C=C/c1ccccc1 (stereo not given),,5.01 µM (active)
CC(C)(C)NS(=O)(=O)c1ccc(NC(=O)c2cc(-c3ccccc3)nc3ccccc23)cc1,,2.82 µM (active)
O=C(O)[C@@H]1[C@@H](C(=O)NCc2ccncc2)[C@@H]2C=C[C@@H]1O2,9.32% [at 11.4 µM] (inactive),
Cc1cc(NC(=O)Nc2ccc(F)cc2)no1,,14.1 µM (active)
CN(C)C[C@H]1CCC2=C(C1=O)C(c1ccc(Cl)c(Cl)c1)C1=C(CC[C@H](CN(C)C)C1=O)O2,13.9% [at 11.4 µM] (inactive),
O=C(Nc1cccc2ncccc12)c1ccc(-c2ccc(Br)cc2)o1,,4.47 µM (active)
COc1ccc(-c2nc(N)c3ncn([C@H]4O[C@@H](CO)[C@@H](O)[C@@H]4O)c3n2)cc1,31.6% [at 11.4 µM] (inactive),
CCN1C(=O)[C@H]2[C@H]3[C@H](O)[C@H](O)C/C(=N/O[C@@H]4O[C@@H](COC(C)=O)[C@@H](OC(C)=O)[C@@H](OC(C)=O)[C@H]4OC(C)=O)[C@H]3CC[C@@H]2C1=O,16.6% [at 11.4 µM] (inactive),
Cc1ccc(-c2c(C#N)c(N)n(-c3ccccc3)c(=O)c2C#N)cc1,-29.3% (inactive),
